Screening results from PubChem.
D1 antagonist: blocks dopamine activation of the human D1 receptor; hit rate 3.2% among 360,000; activity change, negative = inhibition, % at 10 µM; HEK293 TREx D1 cells, calcium flux, dopamine EC80; active compounds read low; P21728; AID 504652; in the data active = activity change below about -30%
Target sequence (P21728 whole entry, looked up): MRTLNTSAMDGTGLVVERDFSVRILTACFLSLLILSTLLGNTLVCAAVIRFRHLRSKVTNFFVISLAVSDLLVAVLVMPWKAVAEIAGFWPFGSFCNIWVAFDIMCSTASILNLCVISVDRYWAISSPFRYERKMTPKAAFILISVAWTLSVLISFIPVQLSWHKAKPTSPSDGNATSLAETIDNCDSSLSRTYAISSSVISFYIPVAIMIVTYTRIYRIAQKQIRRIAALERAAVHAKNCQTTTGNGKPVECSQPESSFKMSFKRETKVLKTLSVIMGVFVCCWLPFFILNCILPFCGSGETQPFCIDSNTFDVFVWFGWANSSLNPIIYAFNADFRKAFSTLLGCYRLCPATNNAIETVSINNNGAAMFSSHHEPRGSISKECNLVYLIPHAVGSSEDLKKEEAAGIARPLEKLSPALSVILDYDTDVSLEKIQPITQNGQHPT
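Inducible Hek293 Trex D1 cells (tetracycline, overnight, 30 C). Calcium dye 30–90 min RT. Antagonist mode: EC80 dopamine added after 180 s compound read.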
D1 PAM: enhances dopamine response at the human D1 receptor. AID 504651. P21728. HEK293 TREx D1 cells, calcium flux, dopamine EC20 potentiation. potentiation, % at 10 µM. hit rate 0.036% among 360,000; in the data active = potentiation above about 30%
TRHR ag: agonists of human TRH receptor | TRHR cells, calcium flux fluo-8, FDSS agonist mode | activation, % at 2 µM | hit rate 0.18% among 360,000
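Steps: seed TRHR cells overnight; add fluo-8 no-wash Ca dye, RT 30 min–1.5 h; record 10 s baseline; pin-transfer compounds; monitor fluorescence 1 cycle/s for the agonist window. Calcium increases flag candidate agonists.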
TRHR enhancer: allosterically enhances the human TRH receptor. TRHR cells, fluo-8 calcium fluorescence, EC20 TRH enhancement. P34981. enhancement, % at 2 µM. hit rate 0.66% among 360,000; in the data active = enhancement above about 30%
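TRHR-expressing cells loaded with fluo-8 calcium dye were read kinetically (ex 480/em 530) during compound addition, then stimulated with an EC20 of TRH (10 nM final). Enhancement of the Gq-mediated intracellular calcium response was scored.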
D1 ag: agonists of human D1 dopamine receptor; P21728; HEK293 T-REx D1 cells, calcium flux, agonist mode; activation, % at 2 µM; hit rate 1% among 360,000
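Tetracycline-induced HEK293 TREx D1 cells, force-coupled to calcium signalling, were dye-loaded with a no-wash calcium kit. Compound was pin-added after a 10 s baseline. Fluorescence was read kinetically at 1 cycle/s for 180 s, with calcium rises flagged as agonism.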
Each line names hits and unclear results; the compound was inactive in the other large screens; ! = a repeat was not active. Most compounds without a hit are left out; they make up all but 4.6% or so of the library. Cut-off read from the data, not from the text of the source, unless noted: active = activation above about 30%; inactive = the rest.

COc1cccc(N=Nc2c(C)[nH]n(-c3ccccc3)c2=O)c1	none
O=C(CCSc1ccc(Cl)c(Cl)c1)NC12CC3CC(CC(C3)C1)C2	D1 ag 40.5
CC(C)Oc1ccc(C(=O)Nc2ccc([N+](=O)[O-])cc2)cc1	D1 ag 36.3
CCN(Cc1ccccc1)S(=O)(=O)c1ccc(C(=O)N(CCCN(C)C)c2nc3c(F)cccc3s2)cc1	none
Cn1c(=O)oc2cc(S(=O)(=O)N3CCCC(C(=O)N4CCc5ccccc5C4)C3)ccc21 (stereo not given)	D1 antagonist -38 (no result: D1 PAM)
COc1ccc(Nc2nc(-c3sc(N)nc3C)cs2)cc1	none
O=C(NCc1ccccc1)c1ccc(-c2ccccc2C(F)(F)F)o1	none
Cc1cccc(N2CCN(C(=O)Nc3ccc(F)cc3)CC2C)c1 (stereo not given)	D1 ag 33
Cc1csc2nc(COC(=O)CNC(=O)c3ccc(F)cc3)cc(=O)n12	none
Cc1ccc2c(c1)/C(=C/c1ccccc1C)C(=O)N2	D1 antagonist -31
CC(C)c1c(C(=O)N/N=C/c2ccsc2)nnn1-c1nonc1N	D1 ag 39
COc1ccc(OC)c(C2CC(=O)N(c3cccc(C)c3)C3=C2C(=O)OC3)c1 (stereo not given)	TRHR enhancer 35.5
C/C(=N\NC(=O)c1ccc(O)cc1)c1ccc(N2CCOCC2)cc1	none
COC(=O)c1cc(NS(=O)(=O)c2cc(Br)cc3c2N(C(C)=O)CC3)cc(C(=O)OC)c1	none
CC(C)c1c(C(=O)N/N=C/c2ccc(C(F)(F)F)cc2)nnn1-c1nonc1N	D1 ag 253
CCOC(=O)c1c(NC(=O)COc2ccc(C)cc2C(C)(C)C)sc2c1CCC(C)C2 (stereo not given)	none
CC1CCC(NC(=O)c2ccc(CS(=O)(=O)c3c(Cl)cccc3Cl)o2)CC1 (stereo not given)	none
Cc1cccc(-c2nc3c4c(-c5ccccc5)c(-c5ccccc5)oc4ncn3n2)c1	none
CCOc1ccccc1N1CCN(Cc2cccc(OC)c2O)CC1	D1 antagonist -32.4
COC(=O)c1ccccc1NC(=O)CSc1nc(-c2ccccc2)cc(C(F)(F)F)n1	D1 antagonist -42
CCOc1ccc(NC(=O)CN(C)C(=O)CCCn2c(=O)oc3ccccc32)cc1OCC	TRHR enhancer 38
Cc1ccc(CCNC(=O)CCCn2c(=O)c3ccccc3n(Cc3ccccc3C#N)c2=O)cc1	none
COc1ccc(CCNC(=O)c2cc(C)nc3c2c(C)nn3-c2ccccc2)cc1OC	none
CN(C)CCCNc1ncnc2c1cnn2-c1ccccc1	none
COc1ccc(S(=O)(=O)NC(C)C(=O)Nc2cccc(C(C)=O)c2)cc1 (stereo not given)	D1 antagonist -42.6
O=c1c2cc3c(cc2n(Cc2cccc(Cl)c2)c(=O)n1Cc1nc(-c2ccccc2)no1)OCO3	D1 antagonist -52
Cn1cc(S(=O)(=O)c2ccc(Cl)cc2)c(=O)c2cc(F)c(N3CCCC3)cc21	none
CN(C1CCCCC1)S(=O)(=O)CCNC(=O)c1ccccc1	D1 antagonist -67
CC(=O)Nc1ccc(S(=O)(=O)Nc2ccccc2N2CCOCC2)cc1Cl	none
COc1ccc(N2CCN(C(=O)NC3CCCCC3)CC2)cc1	none
Cc1nc(-c2cccc(NC(=O)COc3ccc(Cl)cc3)c2)cs1	D1 antagonist -43.6
Cc1cc(Cl)ccc1OCC(=O)N(Cc1ccco1)Cc1ccco1	none
Cc1ccc2occ(CC(=O)N(Cc3ccc(N(C)C)cc3)C3CCS(=O)(=O)C3)c2c1 (stereo not given)	D1 antagonist -43
NS(=O)(=O)c1ccc(Nc2nc(-c3cccc([N+](=O)[O-])c3)cs2)cc1	D1 antagonist -31
CCOc1ccccc1NC(=O)Cn1nc2c3cc(F)ccc3n(Cc3cccc(C)c3)cc-2c1=O	none
OCCNCCCOc1ccc(Cl)cc1Br	none
Cn1c(=O)oc2cc(S(=O)(=O)N3CCC(C(=O)NCC4COc5ccccc5O4)CC3)ccc21 (stereo not given)	D1 antagonist -35
CCOC(=O)N1CCN(S(=O)(=O)N2CCCC(C(=O)NCCc3ccc(Cl)cc3)C2)CC1 (stereo not given)	D1 antagonist -41
Cc1csc(SC(C)C(=O)Nc2ccc(S(=O)(=O)N3CCCC3)cc2)n1 (stereo not given)	D1 antagonist -40
COc1ccc(CCN(C)C(=O)CSc2nc3ncc(Cl)cc3[nH]2)cc1OC	D1 antagonist -67
O=C(Nc1cccc(S(=O)(=O)C(F)F)c1)c1ccc(Cl)c(S(=O)(=O)N2CCOCC2)c1	D1 antagonist -34
Cc1ccc(C)n1-c1c(C(=O)NCCCN2CCN(c3ccc(F)cc3)CC2)sc2ncccc12	D1 antagonist -56.3
Cc1nnc(N2CCC(C(=O)NC3CCCCC3)CC2)c2nn(-c3ccc(Cl)cc3)c(C)c12	none
CCOC(=O)Cc1csc(NC(=S)NC(=O)c2ccccc2Br)n1	D1 ag 61
Cc1[nH]nc(SCC(=O)NCc2ccc(F)cc2)c1[N+](=O)[O-]	D1 antagonist -40
CSc1ccc(NC(=O)NCCCN2CCC(Cc3ccccc3)CC2)cc1	D1 ag 196
CN(C)CCCNCCCNC(=O)/C=N/O	D1 antagonist -38
CCN(C(=O)COC(=O)c1ccccc1SCC(=O)NC1CCCCCCC1)C1CCS(=O)(=O)C1 (stereo not given)	none
CCOC(=O)c1cnc2ccccc2c1Nc1cccc(OC)c1	D1 antagonist -35
O=C(O)CCCN1C(=O)/C(=C/c2ccc(-c3nc4ccccc4s3)o2)SC1=S	D1 ag 53
Cc1csc(SCc2nnc(-c3ccccc3Br)o2)n1	none
CCOC(=O)N1CCc2c(sc3nc[nH]c(=O)c23)C1	D1 antagonist -31
COc1ccc(-c2[nH]ncc2C(=O)NCc2ccc(F)cc2)cc1	none
Cc1ccc(NC(=S)NCCSc2ccc(Cl)cc2)cc1	D1 antagonist -37
Cc1ccc(-n2cc(C(=O)Oc3ccc(F)cc3)c3ccccc3c2=O)cc1	none
Cc1ccc2cc(C#N)c(NCc3ccccc3)nc2c1	D1 antagonist -33.0
Cc1ccccc1C(=O)NC1CCN(Cc2ccccc2)CC1	D1 antagonist -33
COc1ccc(-n2nc3c(N4CCCC(C(=O)NCc5ccccc5C)C4)nnc(C)c3c2C)cc1 (stereo not given)	none
COc1ccc(CNC(=O)c2ccc3c(c2)nc2n3CCCCC2)c(OC)c1	none
COc1cccc(/C=C/C(=O)OCC(=O)Nc2ccccc2Sc2ccccc2)c1	none
Cn1c(Oc2ccccc2)nc2c1c(=O)n(Cc1ccc(Cl)cc1Cl)c(=O)n2C	none
COc1ccc2ccccc2c1CNC(C)c1ccccc1 (stereo not given)	none
Cc1ccc(CNC(=O)Cn2cc(S(=O)(=O)Cc3cccc(Cl)c3)c3ccccc32)cc1	none
CCOC(=O)N1CCC(Nc2c(NCCCN(CC)Cc3ccccc3)c(=O)c2=O)CC1	none (no result: D1 PAM)
